# Assay outcomes as filed in PubChem.
# p53null 39C tox: selectivity test: cytotoxicity in p53 null cells, nonpermissive temperature; H1299 p53-null (neo) cells, 39C, ATPlite viability, 24 h; hit rate 0.97% among 55,000; Potency, µM (doses to about 46.1 µM), for inactives: at the highest dose activity, negative = cell killing, most hits filed as cytotoxic;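 note: potency is the fitted concentration of half-maximal effect; 0% = DMSO only and -100% = full killing by 100 µM tamoxifen; nearly all actives have a fitted effect of over 50% in size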
#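 ATP-luminescence viability readout (ATPlite, 20 min RT) after 24 hr compound treatment at 39C of H1299-neo or H1299-p53A138V cells; titration up to 46 uM; normalized to DMSO and 100 uM tamoxifen; Hill-fit AC50.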
# p53null 32C kill: p53 null cell cytotoxicity, permissive temperature. Potency, µM (titrated, usually from 46.1 µM), inactives show at the top dose activity change, negative = cytotoxicity, actives largely listed as cytotoxic. hit rate 0.62% among 55,000. H1299-neo p53 null cells, ATP luminescence, 24 h, 32C;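 note: potency is the fitted concentration of half-maximal effect; 0% = DMSO only and -100% = full killing by 100 µM tamoxifen; nearly all actives have a fitted effect of over 55% in size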
#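 H1299-neo (p53-null) cells, 600/well, were pre-incubated overnight at 37C, then exposed to compounds at up to 46 uM for 24 hr at 32C. Viability was measured as ATP content by luminescence, and AC50 values came from Hill fits.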
# pS6 MEF inh: mTORC1 pathway inhibition measured by phospho-rpS6; Tsc2-/- p53-/- MEF, phospho-rpS6 immunofluorescence/PI, 24 h; hit rate 0.78% among 44,000; Potency, µM (doses to about 38.3 µM), for the others: top-dose activity change, negative = inhibition, actives largely listed as inhibitors;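 note: potency is the fitted concentration of half-maximal effect; plate controls were DMSO for no effect and rapamycin for full effect; nearly all actives have a fitted effect of over 50% in size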
#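 Cell-based qHTS: Tsc2-/- p53-/- MEF, 24 h cpd, 37 °C; fix/perm, anti-phospho-S6 Alexa-488 + PI; Acumen 488 nm scan; pS6/PI ratio, % positive cells; rapamycin 7.5 nM = inhibition ref; PI count = viability.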
# GALC G270D act: galactocerebrosidase G270D activity enhancement, cell-based; P54803; 145M-Twi-hGALC-G270D cells, HMU-beta-Gal fluorescence, 48 h; Potency, µM (series often up to 57.5 µM), usual class: activators; hit rate 0.1% among 45,000; AID 1159614; note: potency is the fitted concentration of half-maximal effect; 0% is about no effect; nearly all actives have a fitted effect of over 65% in size
#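 qHTS, 1536-well; 145M-Twi-hGALC-G270D cells (WT line also made) in DMEM/F12 + 10% FBS; compound incubation on live cells; HMU-β-gal 0.1 mM final, pH 5.2, NaTC; carbonate stop; fluorescence increase = enhanced residual activity.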
# PMP22 txn prim: PMP22 gene transcription modulation | S16 Pmp22-F2sN Schwann cells, FLuc/NLuc coincidence luminescence, 24 h | Potency, µM (doses to about 57.5 µM), inactives show top-dose activity change, negative = inhibition, most hits filed as inhibitors | hit rate 2% among 43,000 | AID 1508649; active = clear falling dose curves in both reporters; inconclusive = both reporters move, but less clearly or upward; inactive = either reporter flat; the % is the NLuc reporter signal; note: potency is the fitted concentration of half-maximal effect; % is set by controls: 0 for no effect and ±100 for the full control effect
#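 Luminescent read-out of sequential FLuc and NLuc signals from a reporter embedded in the Pmp22 3' UTR of S16 Schwann cells, taken after 24 h compound exposure at 37C; compounds reducing both signals score as inhibitors of expression.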
# S16 F2sN tox: S16 Schwann cell cytotoxicity; S16 Pmp22-F2sN Schwann cells viability, CellTiter-Glo, 24 h; Potency, µM (highest dose often 57.5 µM), inactives show top-dose activity change, negative = cytotoxicity, hits mostly cytotoxic; hit rate 0.48% among 43,000; AID 1508642; note: potency is the fitted concentration of half-maximal effect; % is set by controls: 0 for no effect and ±100 for the full control effect; nearly all actives have a fitted effect of over 65% in size
#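 Seed 500-1,000 S16 Pmp22-F2sN cells per well in phenol-red-free DMEM with 10% heat-inactivated FBS; pin-add 23 nL compound; incubate 24 h at 37C; add CellTiter-Glo, wait 15 min protected from light; read luminescence.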
# NLuc sat counter: inhibits NanoLuc at saturating substrate, PMP22 counter-screen; shares compounds with PMP22 txn prim; Secreted NLuc enzyme (filtered S16 cell medium), Nano-Glo luminescence; Potency, µM (highest dose often 57.5 µM), without a hit: top-dose activity change, negative = inhibition, most hits filed as inhibitors; hit rate 4% among 690; note: potency is the fitted concentration of half-maximal effect; % is set by controls: 0 for no effect and ±100 for the full control effect
# NLuc Km ctr: inhibits NanoLuc under Km conditions, PMP22 counter-screen; shares compounds with PMP22 txn prim; secreted NLuc enzyme, coelenterazine luminescence, Km conditions; Potency, µM (series often up to 57.5 µM), without a hit: top-dose activity change, negative = inhibition, most hits filed as inhibitors; hit rate 5% among 690; note: potency is the fitted concentration of half-maximal effect; % is set by controls: 0 for no effect and ±100 for the full control effect
# FLuc ctr PMP22: counter-screen for PMP22 expression modulators: firefly luciferase inhibition. AID 1508640. 690 tested, under 10 active. shares compounds with PMP22 txn prim. purified P. pyralis FLuc, luminescence, 10 min. Potency, µM (top dose mostly 57.5 µM), for inactives: top-dose activity, negative = inhibition, hits mostly inhibitors; note: % of control where 0% means no effect
# Target sequence (P08659 whole entry, looked up): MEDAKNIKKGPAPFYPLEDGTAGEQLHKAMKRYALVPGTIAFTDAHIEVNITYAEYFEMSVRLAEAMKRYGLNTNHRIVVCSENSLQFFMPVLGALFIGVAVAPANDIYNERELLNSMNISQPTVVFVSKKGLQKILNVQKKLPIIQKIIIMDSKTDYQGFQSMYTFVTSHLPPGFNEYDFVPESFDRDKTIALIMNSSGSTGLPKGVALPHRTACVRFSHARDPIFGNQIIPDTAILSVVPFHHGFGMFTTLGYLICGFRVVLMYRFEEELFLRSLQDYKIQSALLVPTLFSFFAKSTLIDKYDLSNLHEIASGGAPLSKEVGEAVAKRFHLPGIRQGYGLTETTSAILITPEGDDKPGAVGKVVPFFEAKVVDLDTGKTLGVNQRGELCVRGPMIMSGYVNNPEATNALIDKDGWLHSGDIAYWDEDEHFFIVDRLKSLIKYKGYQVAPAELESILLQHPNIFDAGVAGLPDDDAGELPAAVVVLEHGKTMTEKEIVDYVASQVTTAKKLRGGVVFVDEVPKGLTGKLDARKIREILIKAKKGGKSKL
# S16 F2sN tox cnf: confirmation of cytotoxicity in S16 Pmp22-F2sN Schwann cells (luciferase reporters placed in the Pmp22 gene). shares compounds with PMP22 txn prim. S16 Schwann cells viability, CellTiter-Glo ATP luminescence, 24 h. Potency, µM (highest dose often 57.5 µM), for inactives: at the highest dose activity change, negative = viability loss, hits mostly cytotoxic. hit rate 7% among 690. AID 1508641; note: potency is the fitted concentration of half-maximal effect; % is set by controls: 0 for no effect and ±100 for the full control effect
# PMP22 txn cnf: PMP22 transcription modulation, confirmatory. Potency, µM (highest dose often 57.5 µM), for inactives: at the top dose activity change, negative = inhibition, actives largely listed as inhibitors. S16 Schwann cells Pmp22-F2sN, dual luciferase, 24 h. hit rate 22% among 690. shares compounds with PMP22 txn prim; active = clear falling dose curves in both reporters; inconclusive = both reporters move, but less clearly or upward; inactive = either reporter flat; the % is the FLuc reporter signal; note: potency is the fitted concentration of half-maximal effect
# PMP22 prot conf: confirmation of modulators of rat PMP22 protein expression; shares compounds with PMP22 txn prim; S16 Schwann cells Pmp22-HiBiT, luminescence, 48 h; Potency, µM (doses to about 27.9 µM), for inactives: at the top dose activity change, negative = inhibition, most hits filed as inhibitors; 95 tested, under 10 active; AID 1508647
# Target sequence (P25094 whole entry, looked up): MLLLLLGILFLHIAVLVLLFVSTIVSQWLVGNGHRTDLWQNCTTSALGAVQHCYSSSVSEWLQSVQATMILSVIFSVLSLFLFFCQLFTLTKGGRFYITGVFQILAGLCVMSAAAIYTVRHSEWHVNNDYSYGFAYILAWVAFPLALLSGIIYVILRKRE
# * = called active by the depositor; i = inactive; u = inconclusive; x = no result given. This is a sample that favours compounds with a hit; in the whole collection about 3% have one here. Unless noted, calls come from the whole dose curve; as a rule, active = well fitted curve in the direction sought with a large enough effect; inconclusive = small, poorly fitted or top-dose-only effect, or another doubt; inactive = no such curve, though single readings can be large; an effect the other way counts as inactive or inconclusive.
SMILES,p53null 39C tox,p53null 32C kill,pS6 MEF inh,GALC G270D act,PMP22 txn prim,S16 F2sN tox,NLuc sat counter,NLuc Km ctr,FLuc ctr PMP22,S16 F2sN tox cnf,PMP22 txn cnf,others
CCOc1ccc(C(=O)Nc2onc3c2CCCC3)cc1,4µM*,6.3µM*,2%,i,u,-2%,x,x,x,x,x,
CN(C)CCN(Cc1ccco1)C(=O)c1cc2c(s1)-c1ccccc1OC2,u,7%,5.2µM*,i,17µM*,u,-14%,4%,2%,u,u,
CCOC(=O)N1CCN(C(=O)Cn2ncc3c4ccccc4n(Cc4ccc(F)cc4)c3c2=O)CC1,16%,-4%,0%,i,-15%,-18%,x,x,x,x,x,
Cc1ccc(CN2CCc3nc(Nc4ccc5c(c4)OCCO5)ncc3C2)cc1,2%,6%,10%,i,-52%,0%,x,x,x,x,x,
COc1cc2[nH]c(=O)n(CCCCCC(=O)NCCCN3CCC(C)CC3)c(=O)c2cc1OC,-2%,-5%,x,x,x,x,x,x,x,x,x,
CCOC(=O)c1ccc(NC(=O)CSc2c3c(nc4cc(Cl)ccc24)CCCC3)cc1,-11%,0%,2%,i,u,10%,x,x,x,x,x,
COc1ccc(OC)c(CNS(=O)(=O)c2ccc3[nH]c4c(c3c2)CCCCC4)c1,39%,9%,-8%,i,15µM*,-18%,-11%,u,2%,1%,-16%,
CCc1ccc2c(c1)c(=O)c(C(=O)c1ccc(C)cc1)cn2CC(=O)Nc1ccc2c(c1)OCCO2,7%,-2%,-8%,i,-22%,-6%,x,x,x,x,x,
Cc1ccc(/C=C/c2onc(C)c2S(=O)(=O)N2CCC(C(=O)Nc3cccc(C#N)c3)CC2)cc1,-4%,12%,-16%,i,12µM*,18%,-2%,7%,7%,14%,-16%,
Cn1nnnc1SCCCNCc1cc(Br)ccc1OCc1ccccc1,u,-8%,-15%,i,u,u,x,x,x,x,x,
Cc1ccc(O)c(NC(=O)c2cc(-c3ccccc3O)no2)c1,-2%,-3%,u,i,-21%,-1%,x,x,x,x,x,
COc1ccc(C2c3c(-c4c(C)cc(C)cc4O)n[nH]c3C(=O)N2Cc2ccco2)cc1 (stereo not drawn),u,-10%,u,u,u,-1%,x,x,x,x,x,
Cc1ccc(OCCSc2nc3ccc(NC(=O)c4ccc5c(c4)OCO5)cc3s2)cc1,-3%,-11%,-4%,i,14µM*,0%,-3%,1%,-2%,u,u,
Cc1ccc(C)c(NC(=O)C2CCCN(S(=O)(=O)c3c(C)noc3/C=C/N(C)C)C2)c1 (stereo not drawn),23%,43%,-26%,i,u,3%,u,u,3%,-6%,-5%,
CC(C)COc1ccccc1C1CC(=O)Nc2cc3c(cc21)OCO3 (stereo not drawn),u,52%,u,i,8.4µM*,-14%,u,u,-15%,-23%,u,
Cn1nnnc1SCCCNCc1cccc(OCc2ccccc2)c1,-16%,-6%,-21%,i,20µM*,-6%,-5%,1%,3%,-7%,-11%,
CCC(=O)C1=C(c2cccc([N+](=O)[O-])c2)N(C(=O)CC)n2c(nnc2C2CCCCC2)S1,5%,-3%,-3%,i,8.4µM*,u,-7%,4%,7%,-23%,11µM*,PMP22 prot conf=u
O=C(Cn1c(-c2cccs2)cc2cc(F)ccc21)NCCCN1CCN(c2ccccc2F)CC1,-16%,-7%,u,i,u,u,x,x,x,x,x,PMP22 prot conf=u
CCCSc1ncc(Cl)c(C(=O)Nc2ccc(S(=O)(=O)N3CCCCC3C)cc2)n1 (stereo not drawn),2%,17%,-30%,i,11µM*,u,-18%,-16%,15%,1%,u,
CCOCCc1nn2c(=O)cc(COC(=O)c3ccccc3NC(=O)c3ccccc3F)nc2s1,3%,-4%,0%,i,u,5%,-5%,-1%,1%,-2%,-21%,
COc1cc(Cl)c(C)cc1NC(=O)Cn1c(C)c2cnn(-c3ccccc3)c(=O)c2c1C,-6%,-4%,1%,i,-18%,14%,x,x,x,x,x,
COc1ccc(C(=O)c2sc3nc(-c4ccc(C)cc4)cc(C(F)(F)F)c3c2N)cc1,-21%,-10%,0%,i,-18%,4%,x,x,x,x,x,
COc1ccc(-c2noc(CSc3nnc(-c4ccncc4)n3-c3ccccc3)n2)cc1,-9%,-2%,-7%,i,14µM*,u,u,u,-22%,-13%,6.1µM*,
Cc1ccc(CN2C(=O)c3ccccc3Sc3ccc(C(=O)NC4CCCC4)cc32)cc1,22%,13%,14%,i,-3%,0%,x,x,x,x,x,
